# Test results reported in PubChem BioAssay (NCATS).
# Results filed as inconclusive are left out. Entries that show only a call come without a potency. Active and inactive are the calls of the source. Calls follow the shape of the dose curve; as a rule, active = well fitted curve in the direction sought with a large enough effect; inconclusive = small, poorly fitted or top-dose-only effect, or another doubt; inactive = no such curve, though single readings can be large; an effect the other way counts as inactive or inconclusive.
# Target: Ferritin light chain (Equus caballus) (UniProt P02791)
# Assay: qHTS Validation Assay for Identification of Novel General Anesthetics (AID 2323)
# Conditions: horse apoferritin, anesthetic-site fluorescent probe displacement; series mostly up to 76.9 µM
# How it was run: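 Fluorescence at 535 nm (excitation 380 nm) reported loss of 1-AMA binding to horse-spleen apoferritin (10 uM) in PBS with 50% saturated 1-aminoanthracene, after 10 min room-temperature incubation with compound; values from Hill fits of normalized response.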
# Ferritin light chain (Equus caballus), sequence (P02791 2-175 limits assumed): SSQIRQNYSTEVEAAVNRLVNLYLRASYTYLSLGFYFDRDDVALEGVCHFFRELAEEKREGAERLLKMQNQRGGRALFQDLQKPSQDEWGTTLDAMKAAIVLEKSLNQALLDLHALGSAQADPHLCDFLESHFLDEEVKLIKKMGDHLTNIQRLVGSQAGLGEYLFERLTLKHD
row,Structure (SMILES),Potency
1,O=C(N[C@@H](Cc1ccccc1)C(=O)CCl)OCc1ccccc1,inactive
2,NC(N)=NC(N)=Nc1cccc(Cl)c1,inactive
3,CCCC[C@@]1(C2CCCC2)Cc2cc(OCC(=O)O)c(Cl)c(Cl)c2C1=O,inactive
4,C/C(=C\c1ccc(C(=O)O)cc1)c1ccc2c(c1)C(C)(C)CCC2(C)C,inactive
5,Oc1cc2c(cc1O)C(c1ccccc1)CNCC2 (stereo not given),inactive
6,O=c1cc(-c2ccccc2)[nH]c2nc(Cl)ccc12,inactive
7,Nc1ccc(CCNc2ncnc3c2ncn3C2OC(CO)C(O)C2O)cc1 (stereo not given),inactive
8,NC1(C(=O)O)CC1,inactive
9,Cn1c(=O)[nH]c2ncn(C)c2c1=O,inactive
10,Nc1ncnc2c1ncn2C1CCCO1 (stereo not given),inactive
11,Fc1ccc(CN(C2=NCCN2)c2c(Cl)cccc2Cl)cc1,inactive
12,NCC(O)c1ccc(O)c(O)c1 (stereo not given),inactive
13,Cc1cc2c(cc1Cl)N(C(=O)Nc1ccnc3ccccc13)CC2,inactive
14,Cc1cccc(C(=O)NCN2CCN(c3ccccc3C#N)CC2)c1,inactive
15,Cc1nc2c(OCc3ccccc3)cccn2c1CC#N,inactive
16,COc1ccc(C(=O)NCc2cccnc2)cc1C(=O)NCc1cccnc1,inactive
17,O=c1ccc2c(OCCCCc3ccccc3)c3ccoc3cc2o1,inactive
18,O=c1onc2cnc3ccccc3n12,inactive
19,O=C(O)C1CCCNC1 (stereo not given),inactive

# Target: ATP-dependent DNA helicase Q1 (Homo sapiens) (UniProt P46063)
# Assay: qHTS Validation Assay for Inhibitors of RecQ-Like Dna Helicase 1 (RECQ1) (AID 2353); also: potency is read from the fitted curve at half-maximal effect
# Conditions: recombinant RECQ1 helicase DNA unwinding assay; series mostly up to 25.6 µM
# How it was run: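 RECQ1T1 50 nM; forked duplex (20 bp + 30-nt ss tails) 200 nM, ATP 2 mM final; pH 8.0, 2 mM MgCl2, 2.5 ug/ml poly(dI-dC); 15 min compound preincubation; discontinuous kinetic read over 2 h at RT.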
# ATP-dependent DNA helicase Q1 (Homo sapiens), sequence (P46063 whole entry, looked up): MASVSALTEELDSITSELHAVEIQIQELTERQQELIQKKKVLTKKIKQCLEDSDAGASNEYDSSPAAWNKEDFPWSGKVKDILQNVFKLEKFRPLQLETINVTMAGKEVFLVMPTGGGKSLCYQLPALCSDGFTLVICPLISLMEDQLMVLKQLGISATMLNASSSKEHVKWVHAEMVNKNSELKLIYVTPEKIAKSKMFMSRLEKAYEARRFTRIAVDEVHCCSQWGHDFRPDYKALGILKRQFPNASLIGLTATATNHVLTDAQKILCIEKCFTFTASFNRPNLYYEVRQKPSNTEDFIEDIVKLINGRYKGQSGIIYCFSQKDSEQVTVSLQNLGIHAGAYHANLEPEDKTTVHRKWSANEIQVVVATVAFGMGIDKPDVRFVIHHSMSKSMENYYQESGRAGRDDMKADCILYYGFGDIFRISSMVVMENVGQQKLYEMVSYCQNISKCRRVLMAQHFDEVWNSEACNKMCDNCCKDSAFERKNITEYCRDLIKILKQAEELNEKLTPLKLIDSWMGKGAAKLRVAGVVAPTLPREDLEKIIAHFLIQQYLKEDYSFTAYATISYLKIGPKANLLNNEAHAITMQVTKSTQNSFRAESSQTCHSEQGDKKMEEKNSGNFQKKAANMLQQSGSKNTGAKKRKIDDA
row,Structure (SMILES),Potency
1,COC(=O)C1=C(C)NC(C)=C([N+](=O)[O-])C1c1ccccc1C(F)(F)F (stereo not given),inactive
2,CC1=C(/C=C/C(C)=C/C=C/C(C)=C\C(=O)O)C(C)(C)CCC1,inactive
3,O=C(N[C@@H](Cc1ccccc1)C(=O)CCl)OCc1ccccc1,inactive
4,c1ccc2c(c1)CC(N1CCN(c3cccc4c3OCCO4)CC1)C2,inactive
5,NC(N)=NC(N)=Nc1cccc(Cl)c1,inactive
6,CCCC[C@@]1(C2CCCC2)Cc2cc(OCC(=O)O)c(Cl)c(Cl)c2C1=O,inactive
7,CCCCOC(=O)NS(=O)(=O)c1sc(CC(C)C)cc1-c1ccc(Cn2c(CC)nc3c(C)cc(C)nc32)cc1,inactive
8,Oc1cc2c(cc1O)C(c1ccccc1)CNCC2 (stereo not given),inactive
9,CC#CCOC(=O)c1c(C)nc2sc3c(c2c1N)CCC(O)C3 (stereo not given),inactive
10,O=c1cc(-c2ccccc2)[nH]c2nc(Cl)ccc12,inactive
11,Nc1ccc(CCNc2ncnc3c2ncn3C2OC(CO)C(O)C2O)cc1 (stereo not given),inactive
12,NC1(C(=O)O)CC1,inactive
13,Cc1cccc(C2CN(C)CCc3c2cc(O)c(O)c3Cl)c1 (stereo not given),inactive
14,CCCCCCCCCCCCCCC[C@H](O)[C@H](N)CO,inactive
15,N[C@@H](Cc1ccc(F)cc1)C(=O)O,inactive
16,COC1(C2=NCCN2)COc2ccccc2O1 (stereo not given),inactive
17,CC(C)(CO)Cc1cc(C(C)(C)C)c(O)c(C(C)(C)C)c1,inactive
18,COC(=O)C(C)(N)Cc1ccc(O)cc1 (stereo not given),inactive

row,Structure (SMILES),Potency
1,CCCCCCCC/C=C\CCCCCCCC(=O)NCCc1ccc(O)c(O)c1,inactive
2,N#C/C(=C\c1ccc(O)c(O)c1)C(=O)NCCc1ccccc1,inactive
3,Cn1c(=O)[nH]c2ncn(C)c2c1=O,inactive
4,Nc1ncnc2c1ncn2C1CCCO1 (stereo not given),inactive
5,Fc1ccc(CN(C2=NCCN2)c2c(Cl)cccc2Cl)cc1,inactive
6,NCC(O)c1ccc(O)c(O)c1 (stereo not given),inactive
7,O=C(O)/C=C/c1ccc(O)c(O)c1,inactive
8,Cc1cc2c(cc1Cl)N(C(=O)Nc1ccnc3ccccc13)CC2,inactive
9,CN1CCN(c2nc3cc(C(F)(F)F)ccc3n3cccc23)CC1,inactive
10,Cc1nc(N=Nc2cc(S(=O)(=O)O)c3cc([N+](=O)[O-])cc(S(=O)(=O)O)c3c2)c(COP(=O)(O)O)c(C=O)c1O,11.2 µM (active)
11,O=c1oc(Cl)c(Cl)c2ccccc12,inactive
12,Cc1cccc(C(=O)NCN2CCN(c3ccccc3C#N)CC2)c1,inactive
13,Cc1nc2c(OCc3ccccc3)cccn2c1CC#N,inactive
14,COc1ccc(C(=O)NCc2cccnc2)cc1C(=O)NCc1cccnc1,inactive
15,O=c1ccc2c(OCCCCc3ccccc3)c3ccoc3cc2o1,inactive
16,O=c1onc2cnc3ccccc3n12,inactive
17,CC[C@@H]1Cc2cc(O)ccc2C2=C1c1ccc(O)cc1C[C@H]2CC,inactive
18,O=C(O)C1CCCNC1 (stereo not given),inactive

# Target: RecQ-like DNA helicase BLM (Homo sapiens) (UniProt P54132)
# Assay: qHTS Validation Assay for Inhibitors of Bloom's syndrome helicase (BLM) (AID 2364)
# Conditions: BLM helicase DNA unwinding, fluorescence, in vitro; series mostly up to 57.1 µM
# How it was run: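 BLM 50 nM in 25 mM Tris-HCl pH 8.0, 5 mM NaCl, 2 mM MgCl2, 1 mM DTT, 0.01% Tween-20, 2.5 ug/ml poly(dI-dC); 15 min cpd preinc, RT. Start: 200 nM forked DNA + 2 mM ATP (final). TAMRA read, 2 reads 2 h apart.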
# RecQ-like DNA helicase BLM (Homo sapiens), sequence (P54132 whole entry, looked up): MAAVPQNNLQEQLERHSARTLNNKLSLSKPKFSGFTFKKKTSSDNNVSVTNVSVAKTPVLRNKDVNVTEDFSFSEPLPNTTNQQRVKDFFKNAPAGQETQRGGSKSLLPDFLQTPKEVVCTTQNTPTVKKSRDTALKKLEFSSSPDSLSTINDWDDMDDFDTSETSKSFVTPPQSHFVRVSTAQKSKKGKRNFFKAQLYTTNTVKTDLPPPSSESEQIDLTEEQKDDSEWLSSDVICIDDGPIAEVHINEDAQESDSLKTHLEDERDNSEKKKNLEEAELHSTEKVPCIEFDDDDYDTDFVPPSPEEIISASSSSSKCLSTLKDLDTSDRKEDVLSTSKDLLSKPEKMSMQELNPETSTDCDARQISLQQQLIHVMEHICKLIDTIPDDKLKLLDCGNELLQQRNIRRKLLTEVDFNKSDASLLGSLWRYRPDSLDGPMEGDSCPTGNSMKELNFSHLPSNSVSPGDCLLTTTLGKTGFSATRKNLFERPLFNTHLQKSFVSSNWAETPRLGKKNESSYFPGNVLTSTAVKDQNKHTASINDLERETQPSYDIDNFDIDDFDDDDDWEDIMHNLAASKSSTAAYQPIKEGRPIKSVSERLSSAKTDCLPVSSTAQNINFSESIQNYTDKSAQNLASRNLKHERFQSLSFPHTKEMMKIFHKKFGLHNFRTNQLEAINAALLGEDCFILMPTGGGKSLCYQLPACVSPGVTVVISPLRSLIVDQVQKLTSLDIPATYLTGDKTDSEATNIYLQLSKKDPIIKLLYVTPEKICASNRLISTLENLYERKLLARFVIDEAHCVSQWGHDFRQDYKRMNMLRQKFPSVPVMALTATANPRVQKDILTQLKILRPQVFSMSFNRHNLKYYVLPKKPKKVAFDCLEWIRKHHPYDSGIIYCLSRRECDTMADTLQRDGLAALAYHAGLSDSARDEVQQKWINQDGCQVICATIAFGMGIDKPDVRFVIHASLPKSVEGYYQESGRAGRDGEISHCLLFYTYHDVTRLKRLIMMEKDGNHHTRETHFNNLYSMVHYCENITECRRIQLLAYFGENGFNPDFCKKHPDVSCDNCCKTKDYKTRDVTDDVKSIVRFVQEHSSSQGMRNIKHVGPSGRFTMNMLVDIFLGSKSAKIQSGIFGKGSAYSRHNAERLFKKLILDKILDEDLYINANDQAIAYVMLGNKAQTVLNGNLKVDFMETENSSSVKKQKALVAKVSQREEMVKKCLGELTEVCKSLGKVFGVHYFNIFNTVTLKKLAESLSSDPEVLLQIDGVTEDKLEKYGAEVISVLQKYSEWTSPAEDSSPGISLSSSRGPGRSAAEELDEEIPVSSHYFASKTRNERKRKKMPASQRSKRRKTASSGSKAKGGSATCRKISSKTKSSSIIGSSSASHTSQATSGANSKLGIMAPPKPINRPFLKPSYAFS
row,Structure (SMILES),Potency
1,c1ccc2c(c1)CC(N1CCN(c3cccc4c3OCCO4)CC1)C2,inactive
2,Cc1cccc(C2CN(C)CCc3c2cc(O)c(O)c3Cl)c1 (stereo not given),inactive
3,N[C@@H](Cc1ccc(F)cc1)C(=O)O,inactive
4,COC(=O)C(C)(N)Cc1ccc(O)cc1 (stereo not given),inactive
5,Fc1ccc(CN(C2=NCCN2)c2c(Cl)cccc2Cl)cc1,inactive
6,O=C(O)/C=C/c1ccc(O)c(O)c1,inactive
7,CN1CCN(c2nc3cc(C(F)(F)F)ccc3n3cccc23)CC1,inactive
8,Cc1nc(N=Nc2cc(S(=O)(=O)O)c3cc([N+](=O)[O-])cc(S(=O)(=O)O)c3c2)c(COP(=O)(O)O)c(C=O)c1O,inactive
9,O=c1onc2cnc3ccccc3n12,inactive
10,O=C(O)C1CCCNC1 (stereo not given),inactive
